Test results taken from the supplement of paper PMC12067093, “Discovery and optimisation of a covalent ligand for TRIM25 and its application to targeted protein ubiquitination” (Chemical Science, 2025).
The full data set covers some 21,000 targets. This sample favours those with the largest changes.

Compound: CC1Cc2ccccc2N1C(=O)C1CCCN(C1)C(=O)CCl (mixture of isomers) [TRIM25 ligand 11 (diastereomer mixture)]
Assay: probe-labelled cysteine peptide fold change vs DMSO (competition) (log2 fold change); higher = less target engagement (more negative = stronger competition)
Settings: THP-1, incubation time: 4 h
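Note: competitive chemoproteomic profiling in live THP-1 cells with an iodoacetamide desthiobiotin (IA-DTB) probe, comparing probe-labelled peptide intensities in compound-treated cells against DMSO-treated controls.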

Chain of UniProt Q9BWU0 (Q9BWU0 whole entry, looked up): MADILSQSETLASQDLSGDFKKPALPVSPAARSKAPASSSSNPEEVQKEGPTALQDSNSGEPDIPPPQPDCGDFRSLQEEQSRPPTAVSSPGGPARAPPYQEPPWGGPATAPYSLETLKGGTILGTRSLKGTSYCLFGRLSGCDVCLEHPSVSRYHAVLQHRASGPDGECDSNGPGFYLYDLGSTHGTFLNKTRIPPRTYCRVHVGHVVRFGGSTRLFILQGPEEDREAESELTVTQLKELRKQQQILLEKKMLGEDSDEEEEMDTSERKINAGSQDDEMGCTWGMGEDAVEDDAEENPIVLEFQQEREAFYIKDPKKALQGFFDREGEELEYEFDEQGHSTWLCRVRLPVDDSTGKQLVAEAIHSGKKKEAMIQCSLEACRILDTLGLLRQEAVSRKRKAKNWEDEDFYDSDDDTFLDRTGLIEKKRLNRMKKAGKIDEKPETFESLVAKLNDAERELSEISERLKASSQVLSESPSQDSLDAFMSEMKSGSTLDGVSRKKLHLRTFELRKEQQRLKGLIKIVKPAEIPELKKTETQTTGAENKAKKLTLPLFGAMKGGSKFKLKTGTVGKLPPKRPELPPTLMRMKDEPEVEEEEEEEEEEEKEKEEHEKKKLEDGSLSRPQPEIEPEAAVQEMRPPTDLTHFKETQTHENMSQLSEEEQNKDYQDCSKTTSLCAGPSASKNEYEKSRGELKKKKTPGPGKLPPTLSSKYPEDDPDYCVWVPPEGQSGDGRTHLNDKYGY
Chain of UniProt Q15005 (Q15005 whole entry): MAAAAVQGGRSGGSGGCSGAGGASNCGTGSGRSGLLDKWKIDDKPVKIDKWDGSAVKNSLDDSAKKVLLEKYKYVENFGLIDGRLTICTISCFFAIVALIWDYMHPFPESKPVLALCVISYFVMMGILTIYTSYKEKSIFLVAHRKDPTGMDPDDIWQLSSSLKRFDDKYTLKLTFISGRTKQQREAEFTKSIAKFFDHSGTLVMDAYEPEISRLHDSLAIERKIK
Chain of UniProt P61619 (P61619 whole entry, looked up): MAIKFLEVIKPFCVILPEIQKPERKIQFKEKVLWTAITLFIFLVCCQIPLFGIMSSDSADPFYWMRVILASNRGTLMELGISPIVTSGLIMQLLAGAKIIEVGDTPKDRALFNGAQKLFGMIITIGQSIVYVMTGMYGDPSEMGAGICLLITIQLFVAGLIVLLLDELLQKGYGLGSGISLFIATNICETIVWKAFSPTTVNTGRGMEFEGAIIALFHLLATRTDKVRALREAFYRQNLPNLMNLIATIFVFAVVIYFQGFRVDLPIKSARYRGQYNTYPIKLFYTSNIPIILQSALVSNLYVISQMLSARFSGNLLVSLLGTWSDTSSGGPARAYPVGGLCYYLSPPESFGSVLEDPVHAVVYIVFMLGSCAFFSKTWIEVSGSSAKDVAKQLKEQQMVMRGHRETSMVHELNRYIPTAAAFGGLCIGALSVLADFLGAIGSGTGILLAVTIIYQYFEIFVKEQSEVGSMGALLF
Chain of UniProt O75818 (O75818 whole entry, looked up): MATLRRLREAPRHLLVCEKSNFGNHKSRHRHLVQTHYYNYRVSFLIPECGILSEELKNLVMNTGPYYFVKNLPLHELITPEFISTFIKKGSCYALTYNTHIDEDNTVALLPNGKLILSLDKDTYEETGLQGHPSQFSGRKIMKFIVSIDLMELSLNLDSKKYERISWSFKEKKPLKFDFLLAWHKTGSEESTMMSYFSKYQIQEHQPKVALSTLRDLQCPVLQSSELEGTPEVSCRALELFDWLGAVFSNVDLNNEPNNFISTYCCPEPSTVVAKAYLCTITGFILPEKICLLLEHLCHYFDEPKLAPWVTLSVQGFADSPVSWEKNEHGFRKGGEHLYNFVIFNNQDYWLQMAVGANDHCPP
Chain of UniProt Q96DX4 (Q96DX4 whole entry, looked up): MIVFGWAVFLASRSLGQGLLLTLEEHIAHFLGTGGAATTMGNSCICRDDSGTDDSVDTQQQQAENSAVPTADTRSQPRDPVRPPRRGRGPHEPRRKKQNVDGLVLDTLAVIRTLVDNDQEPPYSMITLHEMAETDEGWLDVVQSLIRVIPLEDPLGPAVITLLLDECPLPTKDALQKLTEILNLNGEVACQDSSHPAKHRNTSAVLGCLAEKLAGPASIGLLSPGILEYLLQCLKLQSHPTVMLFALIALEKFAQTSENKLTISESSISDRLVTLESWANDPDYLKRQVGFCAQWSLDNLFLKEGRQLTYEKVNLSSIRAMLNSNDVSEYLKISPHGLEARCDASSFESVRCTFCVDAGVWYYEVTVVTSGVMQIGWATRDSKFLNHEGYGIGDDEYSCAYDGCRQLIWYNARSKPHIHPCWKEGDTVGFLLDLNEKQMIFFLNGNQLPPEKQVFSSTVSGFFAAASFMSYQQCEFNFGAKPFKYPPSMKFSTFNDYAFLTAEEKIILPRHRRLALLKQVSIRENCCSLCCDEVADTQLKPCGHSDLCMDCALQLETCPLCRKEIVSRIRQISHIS
Chain of UniProt Q7Z7L1 (Q7Z7L1 whole entry, looked up): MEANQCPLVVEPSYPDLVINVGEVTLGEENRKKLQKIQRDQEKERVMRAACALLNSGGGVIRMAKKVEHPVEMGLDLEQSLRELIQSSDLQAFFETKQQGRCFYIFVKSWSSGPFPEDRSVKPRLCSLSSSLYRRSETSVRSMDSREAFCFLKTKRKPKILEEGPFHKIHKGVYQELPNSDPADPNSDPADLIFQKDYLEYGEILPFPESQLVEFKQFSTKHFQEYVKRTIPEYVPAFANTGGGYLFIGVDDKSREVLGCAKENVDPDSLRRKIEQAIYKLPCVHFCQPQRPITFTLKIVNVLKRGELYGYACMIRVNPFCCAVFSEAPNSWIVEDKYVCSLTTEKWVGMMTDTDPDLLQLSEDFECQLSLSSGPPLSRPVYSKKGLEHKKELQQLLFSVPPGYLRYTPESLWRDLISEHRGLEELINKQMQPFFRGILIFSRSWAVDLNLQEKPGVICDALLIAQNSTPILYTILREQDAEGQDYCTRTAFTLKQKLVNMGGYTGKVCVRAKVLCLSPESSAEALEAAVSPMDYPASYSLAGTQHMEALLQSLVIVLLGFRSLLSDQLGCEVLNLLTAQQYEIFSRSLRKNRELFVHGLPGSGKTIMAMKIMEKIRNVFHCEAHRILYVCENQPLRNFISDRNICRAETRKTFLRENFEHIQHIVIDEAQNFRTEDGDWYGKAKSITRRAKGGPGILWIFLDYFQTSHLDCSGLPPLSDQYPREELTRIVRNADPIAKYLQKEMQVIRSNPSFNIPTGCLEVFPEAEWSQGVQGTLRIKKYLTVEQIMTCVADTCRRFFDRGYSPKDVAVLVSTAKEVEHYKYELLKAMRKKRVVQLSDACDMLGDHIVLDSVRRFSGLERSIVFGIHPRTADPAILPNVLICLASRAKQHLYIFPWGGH
Chain of UniProt P23921 (P23921 whole entry, looked up): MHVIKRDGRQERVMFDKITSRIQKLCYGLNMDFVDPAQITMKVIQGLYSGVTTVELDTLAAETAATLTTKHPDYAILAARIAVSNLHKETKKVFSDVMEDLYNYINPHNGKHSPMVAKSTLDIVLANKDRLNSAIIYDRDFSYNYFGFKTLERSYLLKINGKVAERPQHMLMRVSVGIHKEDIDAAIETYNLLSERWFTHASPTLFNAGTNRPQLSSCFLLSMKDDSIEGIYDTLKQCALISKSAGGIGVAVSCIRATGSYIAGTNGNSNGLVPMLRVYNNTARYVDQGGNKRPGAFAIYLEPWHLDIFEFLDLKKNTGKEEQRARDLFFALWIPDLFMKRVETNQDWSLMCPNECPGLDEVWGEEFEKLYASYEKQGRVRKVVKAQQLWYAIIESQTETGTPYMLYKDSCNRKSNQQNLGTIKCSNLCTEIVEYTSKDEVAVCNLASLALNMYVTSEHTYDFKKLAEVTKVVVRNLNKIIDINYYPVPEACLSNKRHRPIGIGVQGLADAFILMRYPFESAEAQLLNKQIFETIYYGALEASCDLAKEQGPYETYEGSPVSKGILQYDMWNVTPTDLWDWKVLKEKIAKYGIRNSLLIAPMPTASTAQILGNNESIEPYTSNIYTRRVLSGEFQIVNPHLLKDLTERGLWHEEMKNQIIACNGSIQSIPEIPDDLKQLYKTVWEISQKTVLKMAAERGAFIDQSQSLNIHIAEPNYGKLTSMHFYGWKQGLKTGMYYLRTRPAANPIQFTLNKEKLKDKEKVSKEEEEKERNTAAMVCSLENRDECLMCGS
Chain of UniProt Q15758 (Q15758 whole entry, looked up): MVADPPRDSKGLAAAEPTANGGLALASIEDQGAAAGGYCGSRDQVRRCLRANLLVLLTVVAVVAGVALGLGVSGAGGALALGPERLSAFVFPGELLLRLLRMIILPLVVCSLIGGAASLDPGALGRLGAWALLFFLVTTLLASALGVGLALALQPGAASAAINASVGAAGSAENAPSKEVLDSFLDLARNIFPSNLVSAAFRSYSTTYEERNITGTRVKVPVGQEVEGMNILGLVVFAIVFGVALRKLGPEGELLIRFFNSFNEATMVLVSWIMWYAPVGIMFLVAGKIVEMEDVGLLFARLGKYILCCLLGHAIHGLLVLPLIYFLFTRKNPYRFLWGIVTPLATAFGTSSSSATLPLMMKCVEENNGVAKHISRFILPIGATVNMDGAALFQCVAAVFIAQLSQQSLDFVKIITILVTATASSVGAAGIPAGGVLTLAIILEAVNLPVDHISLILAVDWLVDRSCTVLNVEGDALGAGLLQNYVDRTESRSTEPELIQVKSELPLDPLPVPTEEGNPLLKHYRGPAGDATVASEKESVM
Chain of UniProt Q96DI7 (Q96DI7 whole entry, looked up): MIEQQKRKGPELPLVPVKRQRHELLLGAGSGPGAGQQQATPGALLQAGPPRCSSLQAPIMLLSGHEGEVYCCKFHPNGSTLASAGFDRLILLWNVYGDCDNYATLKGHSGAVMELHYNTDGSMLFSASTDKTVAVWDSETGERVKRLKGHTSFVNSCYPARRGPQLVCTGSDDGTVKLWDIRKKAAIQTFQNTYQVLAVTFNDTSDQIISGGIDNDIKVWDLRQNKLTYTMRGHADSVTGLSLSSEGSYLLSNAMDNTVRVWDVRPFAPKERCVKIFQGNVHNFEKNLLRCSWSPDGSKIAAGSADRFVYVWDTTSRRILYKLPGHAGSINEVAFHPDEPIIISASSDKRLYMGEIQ

Target	probe-labelled cysteine peptide fold change (10 µM)	probe-labelled cysteine peptide fold change (50 µM)
SH3GLB1_Q9Y371_304_ECSGSR (UniProt Q9Y371)	-0.137	0.575
RREB1_Q92766_291_DAMGRPFIQNNPSIPAGFHDLGFTDFSCR (UniProt Q92766)	-0.104	-0.0626
SAMD4B_Q5PRF9_20_GWNECEQTVALLSLLK<|>SAMD4A_Q9UPU9_20_GWNECEQTVALLSLLK (UniProt Q9UPU9+Q5PRF9)	-0.204	0.121
SLC4A1AP_Q9BWU0_399_EGEELEYEFDEQGHSTWLCR (UniProt Q9BWU0)	-0.0527	0.0332
SNX14_Q9Y5W7_593_IPVFCIDVER (UniProt Q9Y5W7)	0.3	0.776
RSPRY1_Q96DX4_190_LTEILNLNGEVACQDSSHPAK (UniProt Q96DX4)	-0.258	-0.129
SNRNP40_Q96DI7_72_CSSLQAPIMLLSGHEGEVYCCK (UniProt Q96DI7)	0.165	0.0428
SAMD9_Q5K651_975+979_TEVIECGNYCGVR (UniProt Q5K651)	0.388	0.22
SEC61A1_P61619_13_FLEVIKPFCVILPEIQKPERK (UniProt P61619)	-0.291	-0.191
RSBN1_Q5VWQ0_671_IQLCDNDIYFIPR (UniProt Q5VWQ0)	0.00486	0.13
SERPINF2_P08697_152_LCQDLGPGAFR (UniProt P08697)	0.591	0.7
RRM1_P23921_218_WFTHASPTLFNAGTNRPQLSSCFLLSMKDDSIEGIYDTLK (UniProt P23921)	0.111	0.0345
RPS6KA3_P51812_436_EDIGVGSYSVCK<|>RPS6KA2_Q15349_429_EDIGVGSYSVCK (UniProt Q15349+P51812)	-0.0733	-0.656
RTRAF_Q9Y224_19_LTALDYHNPAGFNCK (UniProt Q9Y224)	0.414	0.404
SPCS2_Q15005_17+26_SGGSGGCSGAGGASNCGTGSGR (UniProt Q15005)	-0.266	-0.603
SLFN11_Q7Z7L1_322_VNPFCCAVFSEAPNSWIVEDK (UniProt Q7Z7L1)	0.661	0.447

Target	probe-labelled cysteine peptide fold change (10 µM)	probe-labelled cysteine peptide fold change (50 µM)
RUVBL1_Q9Y265_94_VPFCPMVGSEVYSTEIK (UniProt Q9Y265)	0.0537	-0.0791
SETDB1_Q15047_1207_QFYDGEESCYIIDAK (UniProt Q15047)	-0.0777	-0.0706
SATB2_Q9UPW6_159_IQLQSCSK (UniProt Q9UPW6)	0.071	-0.00125
RUFY1_Q96T51_692_VCDSCHTLLLQR (UniProt Q96T51)	0.114	-0.0564
RSBN1_Q5VWQ0_282_EVQTVCAGLTR (UniProt Q5VWQ0)	0.00457	-0.119
RPP40_O75818_235_DLQCPVLQSSELEGTPEVSCR (UniProt O75818)	0.892	0.729
SHMT1_P34896_335_VYQHQVVANCR (UniProt P34896)	0.0178	0.112
SLC1A5_Q15758_467_SCTVLNVEGDALGAGLLQNYVDR (UniProt Q15758)	-0.0169	0.588
SH3KBP1_Q96B97_301_DCIDVGWWEGELNGRR (UniProt Q96B97)	-0.0866	-0.063
SLX4_Q8IY92_786_FGVSELVHLCEQVPIATDSEGKPWEEK (UniProt Q8IY92)	0.00222	0.116
SETDB1_Q15047_582_LFYLPHVCSYTCLSR (UniProt Q15047)	-0.142	-0.048
SHCBP1_Q8NEM2_591_VDLEELIECATGK (UniProt Q8NEM2)	0.088	-0.228
SPATA5L1_Q9BVQ7_104_LLLVPCPPLRR (UniProt Q9BVQ7)	-0.0644	0.126
RPS2_P15880_222_KLLMMAGIDDCYTSAR (UniProt P15880)	-0.59	-0.607
SLC2A9_Q9NRM0_36_ALLECDHLR (UniProt Q9NRM0)	-0.0472	-0.18
SNX18_Q96RF0-2_570_CNTISFATLAEIHHFHQIR (UniProt Q96RF0)	0.155	0.111
